Drawing on PubChem BioAssay, this text covers composite z-score and z-score for 5 molecules.

Active and inactive are the calls of the source.

Assay [1] can be described thus: small molecules captured by biotinylated probe aFSTL3 – biochemical, small-molecule microarray, fluorescence 635/667, stem cell growth factor project, primary screen (AID 1064).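 Further: measures binding of the biotinylated anti-FSTL3 antibody to printed compounds.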 The note with it: higher = more signal.
Assay [2] is described as follows: binders from COS7 lysate, DM2A8 probe, primary screen, torsin A project, cell lysate, small-molecule microarray, fluorescence 635/667 (AID 1065). The conditions noted are these: higher = more signal, COS7 lysate expressing mutant human TOR1A.
A short description of assay [3]: small molecules captured by biotinylated probe aFGF2 – biochemical, small-molecule microarray, fluorescence 635/667, stem cell growth factor project, primary screen (AID 1067).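 Further: measures binding of biotinylated aFGF2 protein to printed compounds on slides; z-score merges feature fluorescence and signal-to-noise across triplicate slides.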 The note with it: higher = more signal.
The nature of assay [4]: small molecules captured by biotinylated probe aFGF10 – biochemical, small-molecule microarray, fluorescence 635/667, stem cell growth factor project, primary screen (AID 1071).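 Further: score merges 667 nm spot intensity and signal to noise from triplicate slides.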 The note with it: higher = more signal.
The target of assay [5] is Neurogenic locus notch homolog protein 2 (Homo sapiens) (UniProt Q04721). Nature of the assay: small molecules binding Notch2 protein – biochemical, small-molecule microarray, 635 nm fluorescence, stem cell growth factors, primary screen (AID 1073). The conditions noted are these: higher = more signal.
The target of assay [6] is Pro-neuregulin-1, membrane-bound isoform (Homo sapiens) (UniProt Q02297). The assay is described as follows: small molecules binding neuregulin-1 protein – biochemical, small-molecule microarray, fluorescence 635/667, psychiatric disease protein project, primary screen (AID 1075).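 Further: score combines 667 nm spot fluorescence with signal to noise.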 The note with it: NRG1 binding, 635 nm fluorescence, higher = more signal.
Chain of Pro-neuregulin-1, membrane-bound isoform (Homo sapiens) (Q02297 whole entry, looked up, the tested form may be a part, canonical isoform): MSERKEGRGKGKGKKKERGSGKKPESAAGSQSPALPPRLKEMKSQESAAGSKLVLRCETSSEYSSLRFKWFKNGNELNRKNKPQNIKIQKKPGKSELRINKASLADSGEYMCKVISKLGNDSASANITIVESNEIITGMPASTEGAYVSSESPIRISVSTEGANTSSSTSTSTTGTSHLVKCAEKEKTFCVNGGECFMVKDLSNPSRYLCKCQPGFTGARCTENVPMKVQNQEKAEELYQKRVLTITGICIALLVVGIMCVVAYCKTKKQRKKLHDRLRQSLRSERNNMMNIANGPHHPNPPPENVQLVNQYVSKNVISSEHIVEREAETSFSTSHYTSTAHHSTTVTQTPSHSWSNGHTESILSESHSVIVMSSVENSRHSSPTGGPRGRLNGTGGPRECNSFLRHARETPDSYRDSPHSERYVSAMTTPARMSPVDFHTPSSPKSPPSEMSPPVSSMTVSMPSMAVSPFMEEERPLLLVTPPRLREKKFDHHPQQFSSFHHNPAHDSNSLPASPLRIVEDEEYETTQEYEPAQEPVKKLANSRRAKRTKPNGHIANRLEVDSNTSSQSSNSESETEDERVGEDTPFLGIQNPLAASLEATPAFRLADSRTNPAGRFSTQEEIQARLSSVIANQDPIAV
In assay [7] the test system is Neuregulin-1 EGF-like domain. The assay is described as follows: small molecules binding NRG1 EGF domain – biochemical, small-molecule microarray, 635 nm fluorescence, primary screen (AID 1081).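 Further: binding of the protein to compounds printed on small-molecule microarray slides.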 The note with it: higher = more signal.
A short description of assay [8]: FRG1 expression reporter modulators in myotubes – cell-based, C2C12 myotubes, firefly/Renilla luciferase, luminescence, FRG1 inhibition for FSHD, primary screen (AID 1084). The conditions noted are these: FRG1 promoter luciferase, higher = more signal, called active from +8 up or from −8 down.
Assay [9] can be described thus: small molecules captured by biotinylated probe aFST – biochemical, small-molecule microarray, fluorescence 635/667, stem cell growth factor project, primary screen (AID 1086).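 Further: score merges 667 nm fluorescence with signal-to-noise of each printed compound spot.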 The conditions noted are these: higher = more signal.
Assay [10] can be described thus: binders of probe aHhip on microarray, primary screen, stem cell growth factor project, biochemical, small-molecule microarray, fluorescence 635/667 (AID 1087).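 Further: score merges spot fluorescence at 667nm with spot signal to noise ratio.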 The note with it: higher = more signal.
For assay [11], the system named is PRMT1 (protein arginine N-methyltransferase 1). Nature of the assay: small molecules binding arginine methyltransferase PRMT1 – biochemical, small-molecule microarray, 635 nm fluorescence, primary screen (AID 1088).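 Further: binding of Prmt1 protein to compounds spotted on small-molecule microarray slides.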 The note with it: higher = more signal.
A short description of assay [12]: growth effects on S. cerevisiae YJM789 – YJM789 clinical isolate, OD600, 24 h, basal, primary screen (AID 1089).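 Further: growth of clinical yeast isolate S. cerevisiae YJM 789 seeded 1000 cells per well; test concentration not given here.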 The conditions noted are these: higher = more signal, called active from +8 up or from −8 down.
Assay [13] can be described thus: S. pombe growth modifiers, basal conditions – strain 972, OD600, 24 h, no modulator, primary screen (AID 1090).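 Further: basal condition with compound alone and no growth modifier present; test concentration not given here.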 The conditions noted are these: S. pombe 972 growth, higher = more signal, called active from +8 up or from −8 down.
A short description of assay [14]: budding yeast growth modifiers under rapamycin – strain BY4716, OD600, 96 h, primary screen (AID 1091). Further: test concentration not given here. The conditions noted are these: S. cerevisiae BY4716 + rapamycin, higher = more signal, called active from +8 up or from −8 down.
The target in assay [15] is Torsin-1A-interacting protein 2 (Homo sapiens) (UniProt Q8NFQ8). The assay is described as follows: small molecules binding lysate-expressed LULL1 – cell lysate, human LULL1 lysate, 635/667 nm fluorescence, primary screen (AID 1092).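 Further: score merges per-feature 667 nm fluorescence with signal-to-noise.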 The conditions noted are these: small-molecule microarray, hLULL1 lysate binding, 635 nm fluorescence; higher = more signal.
Chain of Torsin-1A-interacting protein 2 (Homo sapiens) (Q8NFQ8 whole entry, looked up): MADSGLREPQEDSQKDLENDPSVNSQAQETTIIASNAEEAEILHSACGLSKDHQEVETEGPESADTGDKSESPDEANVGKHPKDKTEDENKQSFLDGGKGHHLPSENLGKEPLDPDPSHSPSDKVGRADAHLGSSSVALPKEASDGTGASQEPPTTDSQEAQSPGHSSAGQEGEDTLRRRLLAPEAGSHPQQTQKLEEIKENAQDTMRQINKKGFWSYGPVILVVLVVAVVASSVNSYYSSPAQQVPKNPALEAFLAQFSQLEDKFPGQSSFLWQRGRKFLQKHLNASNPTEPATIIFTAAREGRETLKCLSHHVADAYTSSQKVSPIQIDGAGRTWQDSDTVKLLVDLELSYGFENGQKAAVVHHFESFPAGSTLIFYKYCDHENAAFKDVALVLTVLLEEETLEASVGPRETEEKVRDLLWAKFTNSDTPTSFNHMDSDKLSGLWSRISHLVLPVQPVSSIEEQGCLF
Assay [16] is described as follows: optical density change of DRC41 E. coli – strain DRC41, OD650, 24 h, E. coli filamentation project, primary screen (AID 1093).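 Further: MC1000 strain lacking acrAB efflux and sulA so SOS filamentation is blocked; test concentration not given here.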 The note with it: E. coli DRC41 growth, higher = more signal, called active from +8 up or from −8 down.
Assay [17] can be described thus: probe aLefty2 binding to arrayed compounds – biochemical, biotinylated probe, 635/667 nm fluorescence, primary screen (AID 1094).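 Further: score merges spot fluorescence near 667 nm with spot signal-to-noise ratio.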 The conditions noted are these: small-molecule microarray, higher = more signal.
In assay [18] the test system is Noggin (protein binding on small-molecule microarray). The assay is described as follows: small molecules binding Noggin protein – biochemical, 635/667 nm fluorescence, primary screen (AID 1095).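 Further: score merges 667 nm feature fluorescence with signal to noise over triplicate slides.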 The note with it: 635 nm fluorescence, higher = more signal.
In assay [19] the target is Neurogenic locus notch homolog protein 3 (Homo sapiens) (UniProt Q9UM47). Nature of the assay: small molecules binding NOTCH3 protein – biochemical, 635/667 nm fluorescence, primary screen (AID 1096). The note with it: small-molecule microarray, 635 nm fluorescence, higher = more signal.
Chain of Neurogenic locus notch homolog protein 3 (Homo sapiens) (Q9UM47 whole entry, looked up): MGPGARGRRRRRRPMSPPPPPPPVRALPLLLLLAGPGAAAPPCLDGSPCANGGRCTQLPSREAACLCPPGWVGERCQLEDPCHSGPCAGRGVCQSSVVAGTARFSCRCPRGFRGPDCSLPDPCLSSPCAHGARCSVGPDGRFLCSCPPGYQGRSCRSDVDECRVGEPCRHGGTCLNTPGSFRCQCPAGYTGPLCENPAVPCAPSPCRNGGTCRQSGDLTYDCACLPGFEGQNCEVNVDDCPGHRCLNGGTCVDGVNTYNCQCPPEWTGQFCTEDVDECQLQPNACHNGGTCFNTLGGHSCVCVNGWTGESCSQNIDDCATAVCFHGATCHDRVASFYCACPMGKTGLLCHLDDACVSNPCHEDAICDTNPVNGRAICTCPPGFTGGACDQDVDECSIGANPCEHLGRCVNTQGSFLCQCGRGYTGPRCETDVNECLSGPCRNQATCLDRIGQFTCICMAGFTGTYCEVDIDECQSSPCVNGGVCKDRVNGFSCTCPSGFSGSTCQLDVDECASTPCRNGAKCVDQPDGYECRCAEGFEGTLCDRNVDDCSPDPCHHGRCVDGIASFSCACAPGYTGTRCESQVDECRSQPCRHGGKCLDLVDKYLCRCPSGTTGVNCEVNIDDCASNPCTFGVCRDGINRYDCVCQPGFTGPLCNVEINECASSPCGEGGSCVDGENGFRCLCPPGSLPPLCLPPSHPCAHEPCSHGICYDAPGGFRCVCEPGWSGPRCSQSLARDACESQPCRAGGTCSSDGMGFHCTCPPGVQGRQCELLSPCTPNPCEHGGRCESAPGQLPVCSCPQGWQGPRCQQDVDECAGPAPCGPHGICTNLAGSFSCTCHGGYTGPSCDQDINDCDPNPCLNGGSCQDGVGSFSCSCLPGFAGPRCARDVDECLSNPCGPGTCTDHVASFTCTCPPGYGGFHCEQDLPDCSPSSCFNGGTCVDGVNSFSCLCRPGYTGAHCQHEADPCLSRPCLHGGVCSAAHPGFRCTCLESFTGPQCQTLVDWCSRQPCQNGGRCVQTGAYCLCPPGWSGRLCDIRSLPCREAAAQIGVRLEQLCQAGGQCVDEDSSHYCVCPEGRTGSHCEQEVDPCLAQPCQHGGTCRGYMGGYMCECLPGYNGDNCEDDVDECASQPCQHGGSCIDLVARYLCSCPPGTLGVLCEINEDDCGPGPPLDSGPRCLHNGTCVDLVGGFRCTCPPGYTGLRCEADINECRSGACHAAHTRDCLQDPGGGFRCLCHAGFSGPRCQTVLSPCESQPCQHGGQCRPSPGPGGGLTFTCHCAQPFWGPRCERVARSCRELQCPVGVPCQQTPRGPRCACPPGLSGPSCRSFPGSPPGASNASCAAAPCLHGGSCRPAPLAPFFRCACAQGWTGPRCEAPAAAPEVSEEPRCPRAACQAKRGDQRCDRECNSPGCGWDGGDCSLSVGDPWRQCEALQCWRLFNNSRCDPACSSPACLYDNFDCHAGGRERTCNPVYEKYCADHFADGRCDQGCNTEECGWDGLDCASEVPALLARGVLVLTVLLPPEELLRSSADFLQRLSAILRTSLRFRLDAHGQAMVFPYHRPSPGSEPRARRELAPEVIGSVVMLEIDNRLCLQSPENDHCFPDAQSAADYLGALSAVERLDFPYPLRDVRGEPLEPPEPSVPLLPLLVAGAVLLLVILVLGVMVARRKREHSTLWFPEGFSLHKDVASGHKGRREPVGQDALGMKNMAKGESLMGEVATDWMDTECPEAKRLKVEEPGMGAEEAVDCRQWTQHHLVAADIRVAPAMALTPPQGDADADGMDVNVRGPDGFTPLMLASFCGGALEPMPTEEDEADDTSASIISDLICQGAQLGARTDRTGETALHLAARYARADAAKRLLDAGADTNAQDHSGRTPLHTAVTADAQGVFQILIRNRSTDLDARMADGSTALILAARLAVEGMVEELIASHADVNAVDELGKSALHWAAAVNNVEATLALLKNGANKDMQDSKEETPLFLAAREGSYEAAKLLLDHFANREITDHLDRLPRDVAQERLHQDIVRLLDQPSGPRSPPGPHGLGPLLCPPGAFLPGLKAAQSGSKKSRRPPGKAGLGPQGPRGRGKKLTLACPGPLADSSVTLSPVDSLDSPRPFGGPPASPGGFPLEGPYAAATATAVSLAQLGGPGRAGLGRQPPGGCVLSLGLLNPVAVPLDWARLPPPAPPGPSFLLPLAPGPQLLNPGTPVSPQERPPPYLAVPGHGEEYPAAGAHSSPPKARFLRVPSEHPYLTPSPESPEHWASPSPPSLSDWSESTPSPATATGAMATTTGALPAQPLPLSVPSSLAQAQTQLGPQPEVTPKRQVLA
Assay [20] in a line: probe aEGFR binding to arrayed compounds – biochemical, biotinylated probe, 635/667 nm fluorescence, primary screen (AID 1097).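 Further: probe is a biotinylated anti-EGFR antibody binding compounds printed on slides; score combines fluorescence near 667 nm and signal to noise of each spot.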 The conditions noted are these: small-molecule microarray, higher = more signal.

As to `CC[C@H]1C2=C3C(CC[C@H]4C(OC)OC[C@](C)([C@@H]34)N(C(=O)OC(C)(C)C)C2)C(CO)C1CO` (stereo not given in full), the composite z-score turned out to be 1.21 in assay [1]; 0.896 in assay [2]; 0.181 in assay [3]; 0.366 in assay [4]; 1.65 in [5]; 1.32 in [6]. In addition, the composite z-score came out at 1.13 in assay [7]; 1.87 in [9]; 0.0053 in assay [10]; 1.4 in assay [11]; 3.35 in [15]; 0.762 in [17]. For the same molecule, the composite z-score in assay [18] worked out at 0.0676; in assay [19] it was 1.11; in assay [20], 0.477. The z-score was -0.342 (inactive) in [8]; -1.22 (inactive) in assay [12]; 1.21 (inactive) in assay [13]; -0.565 (inactive) in assay [14]; -0.468 (inactive) in assay [16].

On to `CCCNC(=O)[C@@H]1c2ccccc2C(=O)N(Cc2cc(F)cc(C(F)(F)F)c2)[C@H]1c1ccc(CO)cc1`, for which the composite z-score in assay [1] is -0.0356; in [2], 0.711; in [3] it was 0.032; in assay [4] it was 0.525; in assay [5] it was 1.12; in assay [6], 1.03. The composite z-score in assay [7] is 1.25; in assay [9], 0.613; in assay [10], 0.0176; in assay [11], 1.54; in assay [15], 2.83; in assay [17], 0.0465. The composite z-score in assay [18] was 1.66; in assay [19] it was 1.05; in [20], 0.289. The z-score in [8] was -1.02 (inactive); in assay [12], -1.15 (inactive); in [13], -2.49 (inactive); in assay [14], -1.36 (inactive); in [16], 1.97 (inactive).

Take `C=CCNC(=O)[C@H]1[C@@H]2C(=O)O[C@@H](c3ccccc3)[C@@H](c3ccccc3)N2[C@@H](c2ccccc2OCCO)[C@]12C(=O)N(C(=O)OCCOC)c1ccc(C#CCC(C(=O)OC)C(=O)OC)cc12`: the composite z-score in assay [1] was -0.257; in assay [2], 0.864; in [3], 0.0556; in [4], 0.408; in assay [5] it was 1.34; in [6] it was 1.47. In addition, the composite z-score stood at 1.22 in assay [7]; 0.336 in assay [9]; 0.276 in assay [10]; 1.55 in [11]; 2.97 in assay [15]; 0.0757 in assay [17]. In addition, the results for the composite z-score in assay [18], in assay [19] and in assay [20] were 1.15, 1.03 and 0.0343, respectively. Further, the z-score in [8] was -0.678 (inactive); in [12], 0.759 (inactive); in assay [13] it was -1.68 (inactive); in assay [14] it was 5.51 (inactive); in assay [16], 3.27 (inactive).

As for `C=CCOC(=O)[C@@H]1[C@H]2C(=O)O[C@H](c3ccccc3)[C@H](c3ccccc3)N2[C@H](c2ccc(OCCOC(=O)[C@H]3C[C@H]4C(=O)N[C@@H](CCCCNC(C)=O)C(=O)N4[C@H]3c3ccc(O)cc3)cc2)[C@@]12C(=O)Nc1ccc(I)cc12`, the composite z-score in assay [1] was -0.583; in [2] it was 0.242; in assay [3], 0.0435; in [4], 0.536; in assay [5], 0.5; in assay [6], 1.24. Moreover, the composite z-score is 1.17 in [7]; -0.0007 in assay [9]; 0.158 in assay [10]; 1.55 in assay [11]; 1.39 in assay [15]; -0.0974 in assay [17]. In addition, the composite z-score in assay [18] is 1.66; in assay [19] it was 1.07; in assay [20] it was 0.0333. Besides, the z-score in assay [8] is 0.46 (inactive); in assay [12] it was 1.38 (inactive); in [13], 0.802 (inactive); in assay [14] it was 4.48 (inactive); in assay [16], -0.428 (inactive).

`N#Cc1ccc(NN2C(C(O)CCc3ccccc3)C=CC3C(=O)N(c4ccccc4)C(=O)C32)cc1` (stereo not given): the composite z-score is 0.681 in [1]; 0.936 in [2]; 0.078 in [3]; -0.0011 in assay [4]; 1.62 in assay [5]; 1.17 in assay [6]. For the same molecule, the composite z-score in [7] is 1; in assay [9], 1.02; in [10], -0.177; in assay [11] it was 0.212; in [15] it was 3.01; in [17] it was 0.25. Also, the composite z-score was -0.172 in assay [18], 1.13 in [19] and 0.35 in assay [20]. Further, the z-score is -1.22 (inactive) in [8]; -1.53 (inactive) in assay [12]; 0.222 (inactive) in assay [13]; 1.13 (inactive) in [14]; -1.11 (inactive) in [16].
